Test results from the supplement of paper PMC13380429.
Counter-ions that a name gives are not always drawn. Unmarked numbers belong to inactive results.

Tested on: Vero E6 infected with SARS-CoV-2
Assay: inhibition of SARS-CoV-2 cytopathic effect; higher = more antiviral protection, active = above 15
Details: 48 h

Row | SMILES | inhibition of SARS-CoV-2 cytopathic effect (1 nM) [%] | inhibition of SARS-CoV-2 cytopathic effect (8.33 nM) [%] | inhibition of SARS-CoV-2 cytopathic effect (100 nM) [%] | inhibition of SARS-CoV-2 cytopathic effect (833.33 nM) [%] | inhibition of SARS-CoV-2 cytopathic effect (10000 nM)
1 | CNCCn1c(=O)c2cc(OC)c(OC)cc2c2cnc3cc4c(cc3c21)OCO4 | 3.31 | 1.57 | -1.27 | -9.93 | -15.7%
2 | CC(=O)N(c1onc(C)c1C)S(=O)(=O)c1ccc(N)cc1 [sulfisoxazole-acetyl] | -4.04 | -3.48 | -3.58 | -0.91 | 0.37%
3 | COc1ccc(C(Cl)=C(c2ccc(OC)cc2)c2ccc(OC)cc2)cc1 [chlorotrianisene] | -2.25 | 0.16 | -0.43 | -2.65 | 5.78%
4 | O=C1O[C@H](CO)[C@@H](O)[C@H](O)[C@H]1O [gluconolactone] | -1.05 | 1.67 | -0.14 | -0.97 | -1.07%
5 | C[C@@H]1O[C@@H](O[C@H]2[C@H](Oc3cc(O)c4c(c3)O[C@H](c3ccc(O)cc3)CC4=O)O[C@H](CO)[C@@H](O)[C@@H]2O)[C@H](O)[C@H](O)[C@H]1O [Naringin (Naringoside)] | -3.68 | -1.36 | -3.02 | -1.1 | 1.71%
6 | FC(F)(F)c1cc(NC(=S)Nc2ccc(Br)cc2-c2nnn[nH]2)cc(C(F)(F)F)c1 | -3.42 | -1.08 | -1.11 | 3.36 | 0.52%
7 | COc1cccc(N(C)C(=S)Oc2ccc3c(c2)CCCC3)n1 [liranaftate] | -2.95 | 1.62 | 0.18 | -0.32 | 1.9%
8 | CNCc1cc(-c2ccccc2F)n(S(=O)(=O)c2cccnc2)c1 [vonoprazan] | -3.91 | -1.43 | -1.96 | -1.21 | -4.64%
9 | N#CC(=C(/N)Sc1ccccc1N)/C(C#N)=C(/N)Sc1ccccc1N | -0.64 | 0.76 | 2.1 | -3.9 | -8.7%
10 | O=S(=O)(O)CCSSCCS(=O)(=O)O [dimesna] | -0.79 | 0.36 | 0.65 | -1.27 | -1.4%
11 | CCN1CCN(c2ccc(C(C)(C)NC(=O)c3cc4[nH]c5ccccc5c(=O)c4cc3F)cn2)CC1 | 0.53 | -0.52 | 3.59 | 2.28 | 26.8% (active)
12 | COc1cccc(OCCCN)c1-c1cc(Nc2cnc(C#N)cn2)n[nH]1 | -0.1 | 0.79 | -1.17 | -4.06 | -3.92%
13 | NC(=O)[C@H]1CCS[C@@H]2C[C@]3(CCCN3C(=O)Cc3ccc(NC(=O)COc4ccc(Cl)cc4Cl)cc3)C(=O)N12 | 0.49 | 0.01 | 1.37 | 0.74 | -6.32%
14 | O=c1[nH]c2ccccc2c(=O)n1CCCN1CCN(c2ccccc2)CC1 [pelanserin] | 0.03 | 1.75 | -0.08 | 1.18 | 0.03%
15 | C=CC(=O)Nc1cc2c(Nc3ccc(F)c(Cl)c3)ncnc2cc1OCCCN1CCOCC1 [canertinib] | 2.3 | -2.25 | -6.93 | -13.4 | -20.1%
16 | NS(=O)(=O)c1cc(C(=O)O)c(NCc2ccco2)cc1Cl [furosemide] | -1.05 | 1.27 | -1.4 | 0.41 | 2.18%
17 | Nc1nc(O)c2ncn(CCC(CO)CO)c2n1 [penciclovir] | -0.77 | -0.01 | -0.81 | 0.81 | -2.4%
18 | CO/N=C(\C(=O)N[C@@H]1C(=O)N2C(C(=O)O)=C(Cn3ccc(=N)n3CCO)CS[C@H]12)c1csc(N)n1 [Cefoselis sulfate] | 0.33 | -3.45 | -1.18 | -1.56 | 1.21%
